Publication PMC11062922 (Nature Chemical Biology, 2023)
Like-named read-outs stand apart in the source and are kept apart here.

Columns and labels:
Parameters in all cases: species or system human, MV4-11 + K-562 + COLO205 + SK-N-BE2 + OVCAR-8
[1] = tested on: CSNK1D; conditions: read-out: apparent Kd, n = 1
[2] = tested on: ATM; conditions: read-out: apparent Kd, n = 1
[3] = tested on: AURKA; conditions: read-out: apparent Kd, n = 1
[4] = tested on: BCR; conditions: read-out: apparent Kd, n = 1
[5] = tested on: EPHA4; conditions: read-out: apparent Kd, n = 1
[6] = tested on: EPHA5; conditions: read-out: apparent Kd, n = 1
[7] = tested on: PRKACA; conditions: read-out: apparent Kd; compound concentrations: 100 nM and 1000 nM (sheet 'Samples'), CATDS: 2.4809932188679999E-2; n = 1
[8] = tested on: PRKACB; conditions: read-out: apparent Kd, n = 1
[9] = tested on: TNK1; conditions: read-out: apparent Kd, n = 1
[10] = tested on: STK16; conditions: read-out: apparent Kd; compound concentrations: 100 nM and 1000 nM (sheet 'Samples'), CATDS: 2.76147737346315E-2; n = 1
[11] = tested on: CAMKK2; conditions: read-out: apparent Kd; compound concentrations:100 nM and 1000 nM (sheet 'Samples'); n = 1
[12] = tested on: CHEK1; conditions: read-out: apparent Kd; compound concentrations:100 nM and 1000 nM (sheet 'Samples'); n = 1
[13] = tested on: MARK3; conditions: read-out: apparent Kd; compound concentrations:100 nM and 1000 nM (sheet 'Samples'); n = 1
[14] = tested on: PIP4K2C; conditions: read-out: apparent Kd; compound concentrations:100 nM and 1000 nM (sheet 'Samples'); n = 1
[15] = tested on: PRKAG2; conditions: read-out: apparent Kd; compound concentrations:100 nM and 1000 nM (sheet 'Samples'); n = 1
[16] = tested on: RPS6KA4; conditions: read-out: apparent Kd; compound concentrations:100 nM and 1000 nM (sheet 'Samples'); n = 1
[17] = compound concentrations:100 nM and 1000 nM (sheet 'Samples')

Q: How did the potency estimated from few doses [1, 17] turn out when `Cl.NCc1ccc(-c2nc(-c3ccc(Cl)c(O)c3)c(-c3ccncc3)[nH]2)cc1` [SB-476429-A] was run?
A: The potency estimated from few doses was 1290 nM.

Q: What does the source list for `CN(c1ccc(NC(=O)Nc2cccc(Cl)c2)cc1)c1ccnc(N)n1.Cl` [GW830707A]?
A: potency estimated from few doses ([2]; compound concentrations: 100 nM and 1000 nM (sheet 'Samples'), CATDS: 7.3316367539925598E-2): 4.81 nM; potency estimated from few doses ([3]; compound concentrations: 100 nM and 1000 nM (sheet 'Samples'), CATDS: 1.10158492855777E-2): 1100 nM; potency estimated from few doses ([4]; compound concentrations: 100 nM and 1000 nM (sheet 'Samples'), CATDS: 2.64796261985909E-2): 26.5 nM; potency estimated from few doses ([5]; compound concentrations: 100 nM and 1000 nM (sheet 'Samples'), CATDS: 2.6652421745355599E-2): 26.2 nM; potency estimated from few doses ([6]; compound concentrations: 100 nM and 1000 nM (sheet 'Samples'), CATDS: 2.89918726046417E-2): 22 nM; potency estimated from few doses [7]: 30.7 nM; potency estimated from few doses ([8]; compound concentrations: 100 nM and 1000 nM (sheet 'Samples'), CATDS: 1.9106655898432998E-2): 60.7 nM; potency estimated from few doses ([9]; compound concentrations: 100 nM and 1000 nM (sheet 'Samples'), CATDS: 0.104039802479183): 3.01 nM

Q: `Cc1ccc(Nc2ccnc(Nc3ccc4c(c3)CS(=O)(=O)C4)n2)cc1O.Cl` [GW579362A] was tested. Which potency estimated from few doses ([3]; compound concentrations: 100 nM and 1000 nM (sheet 'Samples'), CATDS: 4.77260985286359E-2) did it give?
A: The potency estimated from few doses was 393 nM.

Q: What about the potency estimated from few doses ([4]; compound concentrations: 100 nM and 1000 nM (sheet 'Samples'), CATDS: 4.5785194143174703E-2) of the same compound?
A: The potency estimated from few doses was 428 nM.

Q: And the potency estimated from few doses [10]?
A: Its potency estimated from few doses is 1620 nM.

Q: For `Cc1cccc2c(-c3ccncn3)c(-c3ccc(F)cc3)nn12` [GW515532X], which potency estimated from few doses ([1]; compound concentrations: 100 nM and 1000 nM (sheet 'Samples'), CATDS: 0.213897093745788) is on record?
A: The potency estimated from few doses was 1920 nM.

Q: What does the source list for `O=C1NC(=O)C(N2CCc3ccccc32)=C1c1ccccc1Cl` [SB-373598]?
A: potency estimated from few doses [2, 17]: 39.1 nM; potency estimated from few doses [3, 17]: 295 nM; potency estimated from few doses [4, 17]: 243 nM; potency estimated from few doses [11]: 588 nM; potency estimated from few doses [12]: 999 nM; potency estimated from few doses [5, 17]: 387 nM; potency estimated from few doses [6, 17]: 276 nM; potency estimated from few doses [13]: 1280 nM; potency estimated from few doses [14]: 1020 nM; potency estimated from few doses [8, 17]: 1480 nM; potency estimated from few doses [15]: 1390 nM; potency estimated from few doses [16]: 1220 nM; potency estimated from few doses [9, 17]: 31.3 nM
